Source: PubChem BioAssay (National Center for Advancing Translational Sciences (NCATS))
Sampled rows, rich in hits. Any-hit rate of the full collection: about 8.8%.
HT1080 IDH1KD tx – kills HT-1080 cells with IDH1 knockdown. HT-1080 IDH1 knockdown viability, ATP luminescence, 48 h. Potency, µM (titrated, usually from 46.1 µM), actives largely listed as cytotoxic. 360,000 compounds, 2% hits
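Assay cells: HT-1080 with IDH1 knockdown, 750 per well, RPMI/5% FBS. Exposure: 48 h at 37 °C following 2 h pre-incubation. Read: CellTiter-Glo luminescence; fitted concentration-response, curve class assigned.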
KB-3-1 tox – kills parental KB-3-1 adenocarcinoma cells; KB-3-1 viability, CellTiter-Glo ATP luminescence, 72 h; Potency, µM (doses to about 46.1 µM), actives largely listed as cytotoxic; 400,000 compounds, 1.4% hits; AID 1347075; note: nearly all actives have a fitted effect of over 60% in size
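Parental KB-3-1 viability, qHTS format: 72 h compound exposure, 37 °C; CellTiter-Glo; media-only wells and DMSO plates as controls; concentration-effect fits on corrected data.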
IL1B secr inh – blocks inflammasome-driven IL-1 beta release; activity change, % at 57.5 µM; 360,000 compounds, 4.7% hits; THP-1 LPS/ATP IL-1B secretion, AlphaLISA, 16 h; hits give low values; in the data active = activity change below about -50%; inconclusive = mostly about -30% to -49%
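THP-1 cells pretreated 1 hr with compounds (up to 57.5 uM final), then stimulated with LPS (250 ng/mL final) plus ATP (1.25 mM final); secreted IL-1B measured by AlphaLISA after 16 hr, decreased signal indicating inhibition.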
HT1080-NT tox – kills 2HG-producing HT-1080-NT fibrosarcoma cells; HT-1080-NT fibrosarcoma viability, CellTiter-Glo ATP luminescence, 48 h; Potency, µM (doses to about 46.1 µM), most hits filed as cytotoxic; 360,000 compounds, 1.6% hits;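 note: NT is the 2HG producing partner of a matched IDH1 knockdown line; nearly all actives have a fitted effect of over 55% in size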
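HT-1080-NT fibrosarcoma cells (2HG-overproducing), 750 cells/well in RPMI with 5% FBS, dosed after 2 h and incubated 48 h at 37C. CellTiter-Glo luminescence normalized to DMSO and no-cell wells; concentration-response curves fitted and classed.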
KB-V1 cytotox – KB-V1 MDR subline cytotoxicity; KB-V1 MDR cells viability, CellTiter-Glo, 72 h; Potency, µM (highest dose often 46.1 µM), usual class: cytotoxic; 400,000 compounds, 3.4% hits; AID 1347076; note: nearly all actives have a fitted effect of over 60% in size
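Drug-selected KB-V1 cells, grown in DMEM lacking phenol red with 10% FBS, receive compound titrations; after three days at 37 degrees C, surviving cell ATP is quantified by CellTiter-Glo luminescence and responses normalized and curve-fitted.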
Each line names hits and unclear results; the compound was inactive in the other large screens. Unless noted, calls come from the whole dose curve; as a rule, active = well fitted curve in the direction sought with a large enough effect; inconclusive = small, poorly fitted or top-dose-only effect, or another doubt; inactive = no such curve, though single readings can be large; an effect the other way counts as inactive or inconclusive.

CCOC(=O)c1sc(NC(=O)CN2C(=O)C3CC=CCC3C2=O)nc1C (stereo not given)	none (no result: KB-3-1 tox, KB-V1 cytotox)
CC1(C)SC(=S)N(/N=C/c2ccc(O)cc2)C1N(O)C(=O)Nc1ccc([N+](=O)[O-])cc1 (stereo not given)	HT1080 IDH1KD tx inconclusive, KB-3-1 tox inconclusive, HT1080-NT tox inconclusive
FC(F)Oc1ccc(NC(=S)NC23CC4CC(CC(C4)C2)C3)cc1	HT1080 IDH1KD tx inconclusive, KB-3-1 tox 23.1µM, IL1B secr inh inconclusive, HT1080-NT tox inconclusive, KB-V1 cytotox 16.4µM
CC[C@]1(c2cccc(C)c2)C(=O)N(C(=O)OC)N1C(=O)OC	IL1B secr inh -105
Cc1noc(C)c1CSCC(=O)Nc1cc(S(=O)(=O)N2CCOCC2)ccc1OCC(F)(F)F	none
CSc1ncc(C(=O)NCc2ccc(F)cc2)c(-c2ccccc2)n1	none (no result: HT1080 IDH1KD tx, IL1B secr inh, HT1080-NT tox)
CCN(c1ccccc1)S(=O)(=O)c1ccc(N)c(OC)c1	HT1080 IDH1KD tx inconclusive, KB-3-1 tox 16.4µM, HT1080-NT tox inconclusive, KB-V1 cytotox 23.1µM
Cc1cc(Nc2ccc3c(c2)OCCO3)c2cccc(C)c2n1	HT1080 IDH1KD tx inconclusive, KB-3-1 tox inconclusive, IL1B secr inh -93.7, HT1080-NT tox inconclusive, KB-V1 cytotox 23.1µM
CC1C/C(=N/O)C(C)CN1 (stereo not given)	KB-V1 cytotox inconclusive
CN1CCN(C(=O)/C(=C/c2ccccc2)c2ccccc2)CC1	KB-3-1 tox inconclusive
Oc1ccccc1CNc1ccc(OC(F)(F)F)cc1	HT1080 IDH1KD tx inconclusive, IL1B secr inh -89, HT1080-NT tox 18µM
Cc1ccc2c(c1)c1c(n2CC(O)CNC(CO)(CO)CO)CCCC1 (stereo not given)	none
Fc1ccc(C(NCCc2ccc(Cl)cc2)c2nnc(-c3ccccc3Cl)o2)cc1 (stereo not given)	KB-V1 cytotox inconclusive (no result: HT1080 IDH1KD tx, IL1B secr inh, HT1080-NT tox)
Cc1noc(C)c1COC(=O)c1csc2c1CCC(C)C2 (stereo not given)	KB-V1 cytotox 20.6µM
COc1cc(CNn2nnnc2N)cc(Br)c1OCc1c(Cl)cccc1Cl	HT1080 IDH1KD tx inconclusive, KB-3-1 tox inconclusive, KB-V1 cytotox 21µM
CC(NC(=O)Cc1ccc(NS(=O)(=O)c2cccc(C(F)(F)F)c2)cc1)c1ccccn1 (stereo not given)	KB-3-1 tox inconclusive, KB-V1 cytotox 21µM
O=C(Nc1ccc(Cl)cc1)Nc1ccc(N2CCCC2)c(S(=O)(=O)Nc2ccccc2Cl)c1	HT1080 IDH1KD tx 6.5µM, KB-3-1 tox inconclusive, IL1B secr inh -52, HT1080-NT tox inconclusive, KB-V1 cytotox inconclusive
C[C@H](CO)N1C[C@H](C)[C@H](CN(C)S(=O)(=O)c2cccc(F)c2)OCc2ccccc2-c2c(n(C)c3ccccc23)C1=O	HT1080 IDH1KD tx inconclusive, KB-3-1 tox 23.1µM, HT1080-NT tox inconclusive
O=C1Nc2ccc(Br)cc2/C1=C/C(=O)c1ccccc1	HT1080 IDH1KD tx inconclusive, KB-3-1 tox inconclusive, IL1B secr inh -103, HT1080-NT tox inconclusive, KB-V1 cytotox inconclusive
CC1CCN(C(=O)COc2ccc(S(=O)(=O)N3CCOCC3)cc2)CC1	none
O=C(COc1ccc(F)cc1Br)Nc1ccccc1N1CCCC1	none
COCc1cc(C)nc(SCC[N+](C)(C)CC(=O)c2ccccc2)c1C#N	none
CCn1c(SCC(=O)N2CCCc3ccccc32)nc2c1c(=O)n(C)c(=O)n2C	KB-3-1 tox inconclusive, KB-V1 cytotox 2.9µM
COc1ccc(CNc2nc(S(=O)(=O)c3ccccc3)c(Cl)s2)cc1OC	HT1080 IDH1KD tx inconclusive, KB-3-1 tox inconclusive, IL1B secr inh inconclusive, HT1080-NT tox inconclusive
O=C(C[n+]1cc(-c2ccc(Cl)c(Cl)c2)n2c1CCC2)N1c2ccccc2Sc2ccccc21	HT1080 IDH1KD tx inconclusive, HT1080-NT tox inconclusive
O=C(NC1CCN(Cc2ccccc2)CC1)c1ccccc1OCc1ccccc1	none
Cc1ccc2c(c1)C(=O)C(=O)N2Cc1ccc(Br)cc1	HT1080 IDH1KD tx 23µM, HT1080-NT tox inconclusive, KB-V1 cytotox inconclusive
COc1ccc(S(=O)(=O)Cc2ccc(C(=O)NC3CCCCCC3)o2)cc1	none
Cc1cc(Br)c(NC(=O)COn2nnc3ccc(S(C)(=O)=O)cc32)c(Br)c1	IL1B secr inh -65
Nc1c(-c2ccc(Cl)cc2)cnn1-c1cccc([N+](=O)[O-])c1	KB-3-1 tox inconclusive, KB-V1 cytotox inconclusive
O=C(Nc1nncs1)c1cccc(S(=O)(=O)N2CCc3ccccc32)c1	HT1080 IDH1KD tx inconclusive
Cc1sc(-n2c(C)cc(/C=C3\SC(=S)NC3=O)c2C)c(C#N)c1C	HT1080 IDH1KD tx 11µM, KB-3-1 tox inconclusive, HT1080-NT tox 13µM
COC(=O)[C@@]12C[C@@H](CC(=O)N3CCN(C(=O)c4ccco4)CC3)C(=O)N(CCc3ccc(OC)c(OC)c3)C1=CCC(C)(C)C2	IL1B secr inh -51.2
CCCN(CCC)CC(O)CN1C(=O)N(CN2C(=O)N(CC(O)CN(CCC)CCC)C(=O)C2(C)C)C(C)(C)C1=O (stereo not given)	IL1B secr inh -65, KB-V1 cytotox inconclusive
Cc1cc(NC(=O)c2ccc(NC(=O)c3cccs3)cc2)no1	KB-V1 cytotox 15µM
CN(Cc1nccs1)C(=O)C1CCC(=O)N(CCc2ccc(Cl)cc2)C1 (stereo not given)	none
CCOC(=O)c1nnc(-c2ccc(C)cc2)nc1Sc1ccc(Cl)cc1	none
CCNC(=S)N1CCN(c2nc(CC)nc3sc4c(c23)CCCC4)CC1	KB-3-1 tox inconclusive, IL1B secr inh -56.7
O=C1NC[C@H](Cc2ccccc2)N(C[C@@H]2CCCN2C[C@H](Cc2ccccc2)N2C[C@H](Cc3ccccc3)N(CCc3ccccc3)C(=O)C2=O)C1=O	HT1080 IDH1KD tx inconclusive, KB-3-1 tox inconclusive, IL1B secr inh -70, HT1080-NT tox inconclusive
CCN(CC(O)Cn1c2ccccc2c2ccccc21)S(=O)(=O)c1ccc(C)cc1 (stereo not given)	KB-3-1 tox inconclusive, IL1B secr inh inconclusive, KB-V1 cytotox inconclusive
Cc1n[nH]c(C)c1S(=O)(=O)N(C)Cc1ccco1	none
CCCCNC(=O)c1sc(=S)n(-c2ccccc2OC)c1N	KB-V1 cytotox 21µM
Cc1ccc(NC(=O)c2ccc(NC(=O)N3CCSc4nc(C)cc(C)c43)cc2)c(Cl)c1	none (no result: HT1080 IDH1KD tx, IL1B secr inh, HT1080-NT tox)
COc1ccc(CCCc2nnc(SCC(=O)Nc3ccc(F)cc3)o2)cc1C	none (no result: HT1080 IDH1KD tx, IL1B secr inh, HT1080-NT tox)
Cc1cc2[nH]c3c(c[n+](C)c4ccccc34)c2cc1C	HT1080 IDH1KD tx 20.6µM, KB-3-1 tox inconclusive, IL1B secr inh -98.6, HT1080-NT tox inconclusive
CNC(=O)CN(C1CCCCC1)S(=O)(=O)c1ccc(F)cc1	none
CCCN1C(=O)C(=O)c2cc(C)ccc21	HT1080 IDH1KD tx inconclusive, KB-3-1 tox 6.5µM, HT1080-NT tox inconclusive, KB-V1 cytotox 8.2µM
CCc1sc(C(=O)Nc2ccc(N3CCOCC3)cc2)cc1C	HT1080 IDH1KD tx inconclusive, KB-3-1 tox inconclusive, IL1B secr inh -64, HT1080-NT tox inconclusive
